BoNT F protease: BoNT/F light chain protease inhibitors, primary screen, biochemical, flow cytometry, MLPCN library; Botulinum neurotoxin type F light chain protease (Clostridium botulinum); Multiplex microsphere protease cleavage assay; inhibition, % at 10 µM; 0.22% of 360,000 active; AID 588497, 2011; in the data active = inhibition above about 35%, passing the limit was not always enough; inconclusive = no clear call, values can overlap the other calls; note: plate controls were buffer without enzyme for full effect and enzyme alone for no effect
Autofluor counter: compound fluorescence in toxin protease inhibitor counterscreen; compound autofluorescence counterscreen, microsphere flow cytometry; hits give high values; fluorescence intensity (concentration not given with the values); 3.1% of 360,000 active; in the data active = fluorescence intensity above about 16000; inconclusive = no clear call, values can overlap the other calls
MazF activator: activators of E. coli MazEF toxin-antitoxin RNase, primary screen, biochemical, fluorescence, uHTS; activation, % at 20 µM; Endoribonuclease toxin MazF (Escherichia coli (strain K12)), P0AE70; 0.32% of 350,000 active; FAM/BHQ RNA-DNA oligo cleavage fluorescence, 5 h; in the data active = activation above about 50%
BoNT A protease: BoNT/A light chain protease inhibitors, primary screen, biochemical, flow cytometry, MLPCN library | multiplex microsphere protease substrate cleavage | inhibition, % at 10 µM | 0.17% of 360,000 active | AID 588499, 2011; note: plate controls were buffer without enzyme for full effect and enzyme alone for no effect
Anthrax LF inh2: Bacillus anthracis LF protease inhibitors, primary screen, biochemical, multiplex microsphere, MLPCN library; 0.12% of 360,000 active; Lethal factor (Bacillus anthracis), P15917; inhibition, % at 10 µM; AID 588501, 2011; multiplex microsphere protease cleavage assay; note: plate controls were buffer without enzyme for full effect and enzyme alone for no effect
Target sequence (P15917 whole entry, looked up): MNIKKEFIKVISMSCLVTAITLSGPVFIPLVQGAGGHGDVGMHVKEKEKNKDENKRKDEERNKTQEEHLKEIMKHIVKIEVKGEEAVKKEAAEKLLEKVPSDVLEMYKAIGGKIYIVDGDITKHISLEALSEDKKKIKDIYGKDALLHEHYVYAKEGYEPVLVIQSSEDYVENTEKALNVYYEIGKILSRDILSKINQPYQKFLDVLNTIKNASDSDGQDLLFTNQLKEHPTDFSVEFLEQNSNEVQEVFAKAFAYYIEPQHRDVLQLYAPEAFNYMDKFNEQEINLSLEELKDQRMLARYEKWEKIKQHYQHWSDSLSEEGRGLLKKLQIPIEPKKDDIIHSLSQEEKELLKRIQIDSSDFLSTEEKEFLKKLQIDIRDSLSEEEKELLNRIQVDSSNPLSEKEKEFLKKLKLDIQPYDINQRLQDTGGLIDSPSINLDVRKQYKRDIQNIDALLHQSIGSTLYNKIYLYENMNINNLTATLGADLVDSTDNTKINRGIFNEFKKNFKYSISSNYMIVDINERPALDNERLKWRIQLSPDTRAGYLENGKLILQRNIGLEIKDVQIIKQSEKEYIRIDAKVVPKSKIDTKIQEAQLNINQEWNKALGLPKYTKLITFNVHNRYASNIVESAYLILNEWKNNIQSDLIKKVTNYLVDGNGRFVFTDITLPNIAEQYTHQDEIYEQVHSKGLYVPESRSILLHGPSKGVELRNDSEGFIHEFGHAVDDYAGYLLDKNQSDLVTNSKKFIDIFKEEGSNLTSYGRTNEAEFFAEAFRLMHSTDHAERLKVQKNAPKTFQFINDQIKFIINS
VHR inh abs: VHR1 phosphatase inhibitors, primary screen, biochemical, absorbance, uHTS | Dual specificity protein phosphatase 3 (Homo sapiens), P51452 | recombinant VHR phosphatase, pNPP absorbance | inhibition, % at 13.3 µM | 0.52% of 290,000 active | AID 1654, 2009; in the data active = inhibition above about 50%
* = called active by the depositor. Most compounds without a hit are left out; they make up all but 4% or so of the library. Cut-off read from the data, not from the text of the source, unless noted: active = inhibition above about 30%; inconclusive = no clear call, values can overlap the other calls; inactive = below that.

What do the screens show for `COc1ccccc1N1C(=O)C(=O)N(C)C1=O`?
BoNT F protease: -6; Autofluor counter: 4561; MazF activator: 0; BoNT A protease: 0; Anthrax LF inh2: 3

How did C=C(C)c1cccc(C(C)(C)NC(=O)NCc2ccc(OC)c(OC)c2)c1 do in these assays?
BoNT F protease: -2; Autofluor counter: 23352*; MazF activator: 7; BoNT A protease: 0; Anthrax LF inh2: -4; VHR inh abs: 28

What do the screens show for `Cn1ccnc1SCC(=O)Nc1cccc(C(F)(F)F)c1`?
BoNT F protease: 1; Autofluor counter: 9149; MazF activator: 5; BoNT A protease: 1; Anthrax LF inh2: -8; VHR inh abs: 30

Results for CC/C(O)=C(/C#N)c1nnc2n1CCCCC2 ?
BoNT F protease: -4; Autofluor counter: 5992; MazF activator: 3; BoNT A protease: -2; Anthrax LF inh2: -3; VHR inh abs: -9

Results for CCOc1ccc(NC(=O)c2cn(CC(C)C)c(=O)c3c2c2ccccc2n3C)cc1 ?
BoNT F protease: 2; Autofluor counter: 10206; MazF activator: 8; BoNT A protease: 1; Anthrax LF inh2: -1; VHR inh abs: -15

How did O=C1Nc2ccccc2C(=O)N2CCCCC12 (stereo not given) do in these assays?
BoNT F protease: 2; Autofluor counter: 4110; MazF activator: 4; BoNT A protease: 0; Anthrax LF inh2: 2; VHR inh abs: -7

How did O=C(OC1CCCCC1)c1cc2ccccc2oc1=O do in these assays?
BoNT F protease: 0; Autofluor counter: 2973; MazF activator: 0; BoNT A protease: 3; Anthrax LF inh2: -4; VHR inh abs: 5

How did CN1OC[C@@H]2CN(Cc3ccc4c(c3)OCO4)[C@H](c3ccc(N4CCCCC4)cc3)C[C@@H]21 do in these assays?
BoNT F protease: 15; Autofluor counter: 23460*; BoNT A protease: -15; Anthrax LF inh2: -22

What do the screens show for `CCN(CC)c1ccc(S(=O)(=O)N(CC)CC)cc1NC(=O)c1cccnc1`?
BoNT F protease: -3; Autofluor counter: 4143; MazF activator: 4; BoNT A protease: 0; Anthrax LF inh2: 7; VHR inh abs: 3

What do the screens show for `CCOc1ccc(N(CC(=O)NCc2ccc3c(c2)OCO3)C(=O)c2csnn2)cc1`?
BoNT F protease: -3; Autofluor counter: 6138; MazF activator: 3; BoNT A protease: -1; Anthrax LF inh2: 2; VHR inh abs: 39

How did C=CCn1c(Cc2cccs2)nnc1SCC(=O)c1ccc2ccccc2c1 do in these assays?
BoNT F protease: 0; Autofluor counter: 23327*; MazF activator: 1; BoNT A protease: inconclusive; Anthrax LF inh2: -1; VHR inh abs: 19

How did O=C(CNC(=O)c1ccco1)Nc1ccc(S(=O)(=O)N2CCCC2)cc1 do in these assays?
BoNT F protease: -9; Autofluor counter: 21490*; MazF activator: -3; BoNT A protease: -6; Anthrax LF inh2: 1; VHR inh abs: 8

How did O=C(COC(=O)c1ccc(Cl)s1)c1cc2ccccc2o1 do in these assays?
BoNT F protease: -5; Autofluor counter: 20753*; MazF activator: -7; BoNT A protease: -2; Anthrax LF inh2: -5; VHR inh abs: 3

How did Cc1cc(C)nc(SCC(=O)NC2=NC(=O)C(C)S2)n1 (stereo not given) do in these assays?
MazF activator: 0; VHR inh abs: -2

What do the screens show for `C/C(=N\NC(=O)c1ccco1)c1cccc2ccccc12`?
BoNT F protease: 21; Autofluor counter: 3611; MazF activator: 3; BoNT A protease: 2; Anthrax LF inh2: -11; VHR inh abs: 6

How did COc1ccccc1NC(=O)c1ccc(C)c(S(=O)(=O)N2CCCCC2)c1 do in these assays?
BoNT F protease: 2; Autofluor counter: 5712; MazF activator: -13; BoNT A protease: -1; Anthrax LF inh2: 0; VHR inh abs: 53*

Screens (PubChem BioAssay)
